# Experimental data taken from PubChem BioAssay AID652016 (National Center for Advancing Translational Sciences (NCATS), 2013).
# Inconclusive results are not listed. The source made the active and inactive calls. Calls follow the shape of the dose curve; as a rule, active = well fitted inhibition curve with a large enough effect; inconclusive = small, poorly fitted or top-dose-only effect; inactive = flat fitted curve, though single readings scatter.
# Biological target: Luciferin 4-monooxygenase (Photinus pyralis) (UniProt P08659)
# Assay: qHTS Assay for Inhibitors of Firefly Luciferase from the GSK Published Protein Kinase Inhibitor Set
# Details: purified firefly luciferase, luminescence inhibition; series mostly up to 57.5 µM; activity change, negative = inhibition: at the top concentration
# Method in brief: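 Enzyme-level luminescence assay: compounds titrated (about 60uM down to 300pM) into substrate buffer (10uM ATP, 10uM D-luciferin, pH 7.5 Tris acetate with Mg, Tween-20, BSA), then 10nM firefly luciferase added; read after ~5 min.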
# % is scaled to controls: 0 for no effect and ±100 for the full control effect; potency is read from the fitted curve at half-maximal effect.
# Chain of Luciferin 4-monooxygenase (Photinus pyralis) (P08659 whole entry, looked up): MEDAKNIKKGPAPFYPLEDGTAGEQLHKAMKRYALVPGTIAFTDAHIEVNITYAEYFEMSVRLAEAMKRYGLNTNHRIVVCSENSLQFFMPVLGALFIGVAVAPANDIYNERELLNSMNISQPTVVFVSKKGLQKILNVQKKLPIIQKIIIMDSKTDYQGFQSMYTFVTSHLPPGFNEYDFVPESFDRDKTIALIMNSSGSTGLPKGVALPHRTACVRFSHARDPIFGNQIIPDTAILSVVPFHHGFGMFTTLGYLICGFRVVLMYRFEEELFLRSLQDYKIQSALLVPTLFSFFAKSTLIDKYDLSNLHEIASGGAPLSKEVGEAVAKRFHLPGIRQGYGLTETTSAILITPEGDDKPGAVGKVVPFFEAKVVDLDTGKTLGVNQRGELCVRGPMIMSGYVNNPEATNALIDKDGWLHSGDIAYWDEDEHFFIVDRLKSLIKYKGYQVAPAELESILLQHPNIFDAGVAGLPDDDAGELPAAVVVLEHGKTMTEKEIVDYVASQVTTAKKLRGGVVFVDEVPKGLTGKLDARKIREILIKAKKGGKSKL
Structure (SMILES),Potency,"activity change, negative = inhibition"
Oc1[nH]c2ccccc2c1C=Nc1ccc(-n2cncn2)cc1,18.3 µM (active),
Cc1ccc2c(-c3ccnc(Nc4ccc5c(c4)OCCO5)n3)c(-c3ccc(C(F)(F)F)cc3)nn2n1,,-0.549% (inactive)
CCn1c(-c2nonc2N)nc2cncc(C(=O)N3CCC(N)C3)c21 (centres undefined),,3.05% (inactive)
Nc1ncnc2occ(-c3ccc(NC(=O)Nc4cc(C(F)(F)F)cc(C(F)(F)F)c4)cc3)c12,,6.97% (inactive)
CCn1c(-c2nonc2N)nc2ccncc21,,0.105% (inactive)
c1ccc(-c2[nH]ncc2-c2ccnc(-c3ccc(OCCn4ccnc4)cc3)c2)nc1,,0.937% (inactive)
COc1ccc2c(-c3ccnc(Nc4cccc(OC(F)(F)F)c4)n3)cnn2n1,,6.14% (inactive)
COC(=O)c1sc(-n2cnc3cc(OC)c(OC)cc32)cc1OCc1ccccc1C(F)(F)F,,7.89% (inactive)
O=C1NC(=O)C(c2cccc([N+](=O)[O-])c2)=C1Nc1cc(Cl)c(O)c(Cl)c1,,-10.5% (inactive)
CCS(=O)(=O)c1ccc(OC)c(Nc2ncc(-c3ccccc3Cl)o2)c1,,-5.19% (inactive)
CNC(=O)c1sc(-n2cnc3cc(OC)c(OC)cc32)cc1OCc1ccccc1C(F)(F)F,,6.52% (inactive)
CCn1c(-c2nonc2N)nc2cncc(C(=O)NCCNC)c21,,9.59% (inactive)
Nc1nccc(-c2c(-c3ccc(F)cc3)ncn2C2CCNCC2)n1,,13.5% (inactive)
N#Cc1c(NC(=O)c2ccc(F)cc2)sc2c1CCCC2,0.919 µM (active),
COc1cccc(COc2cc(-n3cnc4ccccc43)sc2C(N)=O)c1,,2.69% (inactive)
Cc1ccc2[nH]c(O)c(N=Nc3ccc(S(N)(=O)=O)cc3)c2c1,,-6.27% (inactive)
NS(=O)(=O)c1cccc(Nc2cc(-c3ccc(F)cc3)[nH]n2)c1,11.6 µM (active),

Structure (SMILES),Potency,"activity change, negative = inhibition"
c1ccc(-c2[nH]ncc2-c2ccnc(-c3ccc(OCCN4CCOCC4)cc3)c2)nc1,,2.73% (inactive)
O=C1Nc2ccccc2C1=C1CCc2cc(O)ccc21,5.17 µM (active),
Nc1ncnc2occ(-c3ccc(NC(=O)Nc4cccc(C(F)(F)F)c4)cc3)c12,,4.49% (inactive)
COc1cc(C=NNc2ncnc3c2cnn3-c2ccccc2)ccc1O,,-18.7% (inactive)
COc1ccc2cc(-c3c(-c4ccncc4)nc(-c4ccc(S(C)=O)cc4C)n3C)ccc2c1 (centres undefined),,-15.7% (inactive)
NS(=O)(=O)c1ccc(N=Nc2c(O)[nH]c3ccc(C(=O)NCCc4cnc[nH]4)cc23)cc1,,4.63% (inactive)
CC1=C(C(=O)Nc2ccc3[nH]ncc3c2)C(c2ccc(Cl)c(Cl)c2)CC(=O)N1 (centres undefined),,7.19% (inactive)
NCc1ccc(-n2c(-c3nonc3N)nc3cnccc32)cc1,,12.6% (inactive)
CC(C)c1ccc2c(N=Nc3ccc(S(N)(=O)=O)cc3)c(O)[nH]c2c1,,-12.5% (inactive)
Cc1ccc2c(-c3ccnc(Nc4ccccc4)n3)c(-c3ccc(F)cc3)nn2n1,,1.59% (inactive)
FC(F)(F)c1cccc(Nc2nccc(-c3cnn4nc(-c5ccccc5)ccc34)n2)c1,,-11.3% (inactive)
NC(=O)c1sc(-n2cnc3ccc(C(F)(F)F)cc32)cc1OCc1ccccc1Br,,-6.69% (inactive)
CCn1c(-c2nonc2N)nc2c(C#CC(C)(C)O)ncc(OCC3CCNCC3)c21,,6.19% (inactive)
Fc1cccc(COc2ccc(Nc3ncncc3C#Cc3ccccc3)cc2Cl)c1,,1.29% (inactive)
Cc1nc(-c2ccccc2)n2nc(NCCCN3CCOCC3)ncc12,,-1.42% (inactive)
CN1CCN(CCCNc2nc3ccc(Oc4ccc(NC(=O)Nc5cc(C(F)(F)F)ccc5F)cc4)cc3[nH]2)CC1,,-22.9% (inactive)
CNC(=O)c1cc(-c2ccc(F)cc2)cc(-c2ccc(S(=O)(=O)N3CCCC3)cc2)c1N,,9.72% (inactive)
